Among the data in PubChem BioAssay (NCI) are growth values, retold here.

About 83,000 compounds went through this panel and 20% of them were active in at least one assay; those are over-represented in the sample as a whole.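 Method: cells in 96-well plates; compound added at one concentration; 48 h incubation; percent growth measured; values under 10 scored active.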 Unmarked numbers belong to inactive results. The source made the active and inactive calls.

Holding throughout (assay): NCI-60 one-dose screen, 48 h (100 = growth as untreated, 0 = no growth, -100 = all killed)
One test relates to HCT-15 colon. The following applies: 10 µM unless noted.
In another test the test system is SNB-75 CNS. The following applies: 10 µM unless noted.
The subject of the next test is SNB-19 CNS. The following applies: 10 µM unless noted.
The next test has as its system PC-3 prostate. The following applies: 10 µM unless noted.
A further test has as its system SK-MEL-5 melanoma. The following applies: 10 µM unless noted.
In a further test the test system is UACC-62 melanoma. The following applies: 10 µM unless noted.
A further test has as its system LOX IMVI melanoma. The following applies: 10 µM.
Another test relates to SK-MEL-28 melanoma. The following applies: 10 µM unless noted.
The subject of another test is SK-MEL-2 melanoma. The following applies: 10 µM unless noted.
For another test, the system named is SN12C renal. The following applies: 10 µM unless noted.
The next test relates to UO-31 renal. To be noted: 10 µM unless noted.
For another test, the system named is TK-10 renal. The following applies: 10 µM unless noted.
In another test the test system is ACHN renal. The following applies: 10 µM unless noted.
For the next test, the system named is CAKI-1 renal. To be noted: 10 µM unless noted.
Another test relates to CCRF-CEM leukemia. To be noted: 10 µM unless noted.
In another test the test system is MOLT-4 leukemia. To be noted: 10 µM unless noted.
The subject of a further test is U251 CNS. The following applies: 10 µM unless noted.
Another test concerns A498 renal. The following applies: 10 µM unless noted.
For a further test, the system named is EKVX NSCLC. To be noted: 10 µM unless noted.

In the case of `O=S(=O)(OCCOS(=O)(=O)c1ccccc1)c1ccccc1`, the growth with HCT-15 colon is 91.9%; with SNB-75 CNS it was 93.6%; in the test on SNB-19 CNS, 104%; in the test with PC-3 prostate, 94.4%; in the test with SK-MEL-5 melanoma it was 93.6%; in the test on UACC-62 melanoma, 95.4%. The growth in the test on LOX IMVI melanoma was 91.7%; in the test with SK-MEL-28 melanoma it was 112%; with SK-MEL-2 melanoma it was 103%; in the test on SN12C renal, 97.1%; in the test with UO-31 renal, 83.2%; with TK-10 renal, 102%. The growth in the test on ACHN renal was 105%; with CAKI-1 renal, 89.8%; with CCRF-CEM leukemia, 92.9%; in the test on MOLT-4 leukemia, 93%.

Take `O=C(CCl)Nc1ccccc1SCc1cc(Cl)cc2c1OCOC2`: the growth in the test on HCT-15 colon is 88.5%; in the test on SNB-75 CNS it was 73.9%; in the test on SNB-19 CNS, 99.5%; with U251 CNS, 88.9%; with PC-3 prostate, 82.2%; in the test with SK-MEL-5 melanoma it was 63.3%. Further, the growth in the test on UACC-62 melanoma was 81.2%; in the test with LOX IMVI melanoma it was -76% (active); in the test on SK-MEL-28 melanoma, 94%; in the test on SN12C renal, 91.3%; in the test with UO-31 renal it was 75.7%; in the test with TK-10 renal it was 126%. Moreover, the growth was 35% in the test with CAKI-1 renal, 103% in the test on A498 renal, -27.5% (active) in the test with CCRF-CEM leukemia and 50.7% in the test with MOLT-4 leukemia.

As for `COc1ccc(C2CCCCC2=O)cc1` (stereo not drawn), the growth in the test with HCT-15 colon was 98.6%; in the test with SNB-75 CNS, 101%; in the test on SNB-19 CNS, 111%; with U251 CNS, 99%; in the test with PC-3 prostate it was 95.4%; with SK-MEL-5 melanoma it was 110%. Moreover, the growth was 110% in the test on UACC-62 melanoma; 96.6% with LOX IMVI melanoma; 111% in the test with SK-MEL-28 melanoma; 119% in the test on SK-MEL-2 melanoma; 102% in the test with EKVX NSCLC; 109% in the test with SN12C renal. Besides, the growth with UO-31 renal is 96.7%; in the test with ACHN renal it was 98.7%; with CAKI-1 renal, 105%; in the test with A498 renal, 99.7%; in the test with CCRF-CEM leukemia, 106%; with MOLT-4 leukemia it was 97.9%.

As to `CCOc1ccc(NC(=S)N2CCC(CCCC3CCN(C(=S)Nc4ccc(OCC)cc4)CC3)CC2)cc1`, the growth in the test with HCT-15 colon is 84%; in the test with SNB-75 CNS, 80.3%; in the test with SNB-19 CNS, 96%; in the test with PC-3 prostate, 99%; in the test with SK-MEL-5 melanoma, 42.2%; in the test on UACC-62 melanoma it was 83.7%. The growth in the test with LOX IMVI melanoma is 95.5%; in the test with SK-MEL-28 melanoma, 94.9%; with SK-MEL-2 melanoma, 104%; in the test with EKVX NSCLC, 60.5%; with SN12C renal, 95.9%; in the test with UO-31 renal, -7.89% (active). Further, the growth in the test with TK-10 renal is 96.9%; in the test on ACHN renal, 82.8%; in the test on A498 renal, 79%; with CCRF-CEM leukemia, 81.6%; with MOLT-4 leukemia it was 73.7%.

As for `CC(c1ccccc1)N1C(=O)CSC1=S` (stereo not drawn), the growth in the test on HCT-15 colon is 9.14% (active); in the test with SNB-75 CNS it was 19.9%; in the test on SNB-19 CNS, 104%; in the test on PC-3 prostate, 45.2%; in the test on SK-MEL-5 melanoma it was 34.8%; in the test with UACC-62 melanoma, 34.5%. Besides, the growth was 16.1% in the test with LOX IMVI melanoma; 46.9% in the test on SK-MEL-28 melanoma; 1.02% (active) in the test on SK-MEL-2 melanoma; 52.1% in the test with EKVX NSCLC; 62.4% with SN12C renal; 49.2% in the test with UO-31 renal. The growth in the test with TK-10 renal was 42.3%; with ACHN renal it was 50.7%; in the test on CAKI-1 renal it was 61.1%; in the test with A498 renal, 78.1%; with CCRF-CEM leukemia it was 63.8%; in the test on MOLT-4 leukemia, 28.3%.

As to `C=C(C)[C@@H]1CC[C@]2(CO)CC[C@]3(C)[C@H](CC[C@@H]4[C@@]5(C)CC[C@H](O)C(C)(C)[C@@H]5CC[C@]43C)[C@@H]12`, the growth was 89.7% with HCT-15 colon; 3.72% (active) with SNB-75 CNS; 48% in the test with SNB-19 CNS; 24.9% with U251 CNS; 38.7% in the test on PC-3 prostate; -60.5% (active) in the test with SK-MEL-5 melanoma. In addition, the growth with UACC-62 melanoma was 60.5%; in the test on LOX IMVI melanoma it was 32.2%; in the test with SK-MEL-2 melanoma it was 82.1%; in the test on EKVX NSCLC it was 66.4%; in the test with SN12C renal, 47.5%; in the test with UO-31 renal it was 27.8%. Also, the growth in the test with ACHN renal was 18.3%; in the test with CCRF-CEM leukemia it was 75.7%; in the test with MOLT-4 leukemia it was 71.1%.

In the case of `C1Cc2onc(-c3noc4c3CCC4)c2C1`, the growth in the test with HCT-15 colon was 105%; in the test with SNB-75 CNS it was 116%; in the test on SNB-19 CNS, 98.8%; in the test on U251 CNS it was 106%; in the test on PC-3 prostate it was 103%; in the test on SK-MEL-5 melanoma, 102%. The growth is 96.5% in the test with UACC-62 melanoma; 111% in the test with SK-MEL-28 melanoma; 124% in the test with SK-MEL-2 melanoma; 104% in the test on EKVX NSCLC; 96.2% with SN12C renal; 87.9% in the test on UO-31 renal. The growth in the test on TK-10 renal was 105%; in the test on ACHN renal, 114%; in the test on CAKI-1 renal, 94.5%; with A498 renal, 136%; in the test on CCRF-CEM leukemia it was 101%; in the test with MOLT-4 leukemia, 110%.

Turning to `NNC(=O)CCCCl`, the growth with HCT-15 colon was 104%; in the test on SNB-75 CNS it was 95%; with SNB-19 CNS, 121%; with U251 CNS, 98.3%; in the test on PC-3 prostate it was 104%; in the test on SK-MEL-5 melanoma it was 102%. In addition, the growth with UACC-62 melanoma was 103%; in the test with LOX IMVI melanoma, 91.3%; with SK-MEL-28 melanoma, 110%; with SK-MEL-2 melanoma, 105%; in the test on EKVX NSCLC, 98.6%; with SN12C renal, 102%. Also, the growth in the test on UO-31 renal is 90.5%; in the test on TK-10 renal, 111%; with ACHN renal, 114%; in the test with CAKI-1 renal it was 107%; in the test on A498 renal, 117%; with MOLT-4 leukemia it was 120%.

`C/C(=N\N=C(/C)c1cccc([N+](=O)[O-])c1)c1cccc([N+](=O)[O-])c1`: the growth in the test with HCT-15 colon is 100%; with SNB-75 CNS it was 83.8%; in the test on SNB-19 CNS it was 80.7%; in the test on U251 CNS, 91.1%; in the test with PC-3 prostate, 86.7%; in the test with SK-MEL-5 melanoma it was 94.3%. Moreover, the growth with UACC-62 melanoma was 93.2%; in the test with LOX IMVI melanoma, 91.6%; in the test with SK-MEL-28 melanoma, 101%; in the test with SK-MEL-2 melanoma it was 90.8%; in the test on SN12C renal, 81.7%; with UO-31 renal it was 92.8%. Further, the growth is 90.8% in the test with TK-10 renal; 99.4% in the test on ACHN renal; 99.5% in the test on CAKI-1 renal; 97.9% in the test on A498 renal; 96.5% in the test with CCRF-CEM leukemia; 102% with MOLT-4 leukemia.

Turning to `Cc1nc(C)c(C(=O)O)cc1C(=O)O`, the growth in the test on HCT-15 colon is 103%; with SNB-75 CNS, 91.5%; with SNB-19 CNS it was 109%; in the test with U251 CNS, 107%; in the test on PC-3 prostate, 99.7%; in the test with SK-MEL-5 melanoma, 111%. Further, the growth was 105% in the test on UACC-62 melanoma; 95.8% with LOX IMVI melanoma; 112% in the test with SK-MEL-28 melanoma; 114% in the test with SK-MEL-2 melanoma; 102% with EKVX NSCLC; 125% in the test on SN12C renal. In addition, the growth in the test on UO-31 renal is 97.2%; in the test on TK-10 renal, 112%; in the test on ACHN renal, 104%; with CAKI-1 renal, 100%; with A498 renal it was 89.3%; in the test with MOLT-4 leukemia it was 103%.

Turning to `CCN(CC)CCOC(=O)Nc1c(C(C)C)cccc1C(C)C`, the growth is 106% in the test with HCT-15 colon; 110% with SNB-75 CNS; 99.6% in the test with SNB-19 CNS; 107% with U251 CNS; 95.5% in the test on PC-3 prostate; 95.7% in the test with SK-MEL-5 melanoma. The growth in the test on UACC-62 melanoma was 93.3%; in the test with SK-MEL-28 melanoma, 111%; in the test on SK-MEL-2 melanoma, 124%; with EKVX NSCLC, 106%; in the test with SN12C renal, 105%; in the test with UO-31 renal, 83.1%. The growth in the test with TK-10 renal is 105%; in the test with ACHN renal, 105%; in the test with CAKI-1 renal it was 88.9%; in the test with A498 renal it was 118%; with CCRF-CEM leukemia, 98.4%; in the test with MOLT-4 leukemia, 105%.

Take `OCC1OC(n2ccc3c2ncn2ncnc32)C(O)C1O` (stereo not drawn): the growth with HCT-15 colon is 26.9%; in the test on SNB-75 CNS it was 58.6%; with SNB-19 CNS, 50.3%; in the test with U251 CNS it was 78.6%; in the test on PC-3 prostate, 14.6%; with SK-MEL-5 melanoma, 45.4%. Moreover, the growth was 61.2% in the test on UACC-62 melanoma; 12.9% in the test on LOX IMVI melanoma; 92.5% in the test on SK-MEL-28 melanoma; 67.7% with SK-MEL-2 melanoma; 27.5% in the test on SN12C renal; 27.6% in the test on UO-31 renal. For the same compound, the growth with TK-10 renal was 22.2%; with ACHN renal, 29%; in the test with CAKI-1 renal, 43.5%; in the test with A498 renal it was -5.58% (active); in the test with CCRF-CEM leukemia, 14.1%; in the test with MOLT-4 leukemia, 16.1%.
